According to the supplement of paper PMC13380429:

System: Vero E6 infected with SARS-CoV-2
Test: morphology score (similarity to uninfected cells); higher = more like uninfected cells
Details: 24 h

SMILES	morphology score
CCCC(=O)C1(c2ccccc2)CCN(C(=O)[C@@H](Cc2ccc(OC)cc2)NC(=O)[C@@H](N)Cc2cncn2C)CC1 (10 µM)	0.106
O=C1NC(=O)C(c2ccccc2[N+](=O)[O-])=C1Nc1ccc(O)c(Cl)c1 (10 µM)	-0.00184
C=CC(=O)N1CCC[C@@H](n2nc(-c3ccc(Oc4ccccc4)cc3)c3c(N)ncnc32)C1 [ibrutinib] (10 µM)	0.197
Cc1ccc(C[N+](C)(C)C)o1 [5-methylfurmethiodide] (10 µM)	-0.123
NS(=O)(=O)c1cc2c(cc1Cl)NCNS2(=O)=O [hydrochlorothiazide] (10 µM)	0.0281
Oc1nc(O)c2cn[nH]c2n1 [oxypurinol] (10 µM)	-0.157
CNCC[C@H](Oc1cccc2ccccc12)c1cccs1 [duloxetine] (10 µM)	0.747
O=C(c1ccc(Cl)cc1)N(Cc1ccccc1)C1CCCCC1 (10 µM)	-0.00245
O=S(=O)(O)c1cc(I)c(O)c2ncccc12 [chiniofon] (10 µM)	0.0464
